37 molecules from PubChem BioAssay (Tox21) can be followed below.

A number with no mark means an inactive call. Activity calls are given as the source filed them. Calls follow the shape of the dose curve; as a rule, active = well fitted activation curve with a large enough effect in the repeat runs; inconclusive = weak or mixed curves; inactive = flat fitted curve, though single readings scatter.
% is scaled to controls: 0 for no effect and ±100 for the full control effect.

Chain of Androgen receptor (Homo sapiens) (P10275 whole entry, looked up): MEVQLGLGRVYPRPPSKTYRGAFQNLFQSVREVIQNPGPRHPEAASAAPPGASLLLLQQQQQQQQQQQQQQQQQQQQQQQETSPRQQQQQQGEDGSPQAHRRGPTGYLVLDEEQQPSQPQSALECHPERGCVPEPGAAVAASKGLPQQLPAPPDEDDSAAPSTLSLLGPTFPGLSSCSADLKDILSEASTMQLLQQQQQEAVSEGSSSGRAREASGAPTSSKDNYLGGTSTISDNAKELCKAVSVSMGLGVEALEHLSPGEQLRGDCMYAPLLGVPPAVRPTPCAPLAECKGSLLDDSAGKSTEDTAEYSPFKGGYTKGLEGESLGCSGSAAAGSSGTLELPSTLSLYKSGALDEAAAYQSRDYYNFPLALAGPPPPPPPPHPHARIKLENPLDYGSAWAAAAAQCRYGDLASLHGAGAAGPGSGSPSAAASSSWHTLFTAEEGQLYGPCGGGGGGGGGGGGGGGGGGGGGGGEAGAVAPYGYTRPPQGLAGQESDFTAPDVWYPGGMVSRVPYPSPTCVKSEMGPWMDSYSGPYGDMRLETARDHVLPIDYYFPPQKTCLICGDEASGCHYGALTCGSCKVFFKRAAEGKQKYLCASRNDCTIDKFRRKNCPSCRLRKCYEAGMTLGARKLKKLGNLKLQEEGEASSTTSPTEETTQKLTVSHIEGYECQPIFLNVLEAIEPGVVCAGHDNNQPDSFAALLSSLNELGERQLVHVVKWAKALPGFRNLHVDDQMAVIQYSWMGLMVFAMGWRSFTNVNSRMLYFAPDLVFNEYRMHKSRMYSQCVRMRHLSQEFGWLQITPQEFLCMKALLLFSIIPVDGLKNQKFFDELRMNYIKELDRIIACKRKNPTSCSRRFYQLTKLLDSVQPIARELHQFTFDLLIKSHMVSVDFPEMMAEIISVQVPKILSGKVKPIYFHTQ

The experiment addresses Androgen receptor (Homo sapiens) (UniProt P10275). As to the kind of experiment: qHTS assay to identify small molecule agonists of the androgen receptor (AR) signaling pathway using the MDA cell line (AID 743040; also: nearly all actives have a fitted effect of over 20% in size). The conditions noted are these: MDA-kb2 AR-luc cells, MMTV luciferase, 16 h, hits give high values; series mostly up to 70.3 µM. From the text: National Center for Advancing Translational Sciences [NCATS]
NIH Chemical Genomics Center [NCGC]
U.S. Environmental Protection Agency [EPA]
National Institutes of Environmental Health Sciences [NIEHS]
National Toxicology Program [NTP]
U.S. Food and Drug Administration [FDA]
Androgen receptor (AR), a nuclear hormone receptor, plays a critical role in AR-dependent prostate cancer and other androgen related diseases. Endocrine disrupting chemicals (EDCs) and their interactions with steroid hormone receptors like AR may cause disruption of normal endocrine function as well as interfere with metabolic homeostasis, reproduction, developmental and behavioral functions. To identify the compounds that activate AR signaling, MDA-kb2 AR-luc cell line (from ATCC, deposited by Wilson et al.) was used to screen the Tox21 10K compound library. MDA-kb2 AR-luc cell line is human breast carcinoma cell line that was stably transfected with a luciferase reporter gene under control of the MMTV promoter containing response elements for both androgen receptor (AR) and glucocorticoid receptor (GR).
Tox21 Assay Protocol Summary:
MDA-kb2 AR-luc cells were dispensed at 3,000 cells/5 uL/well of culture medium into white wall/solid-bottom 1536-well plates using a Multidrop Combi (ThermoFisher Scientific, Waltham, MA) dispenser. After the assay plates were incubated at 37C and 0% CO2 for 5 h, 23 nL of compounds dissolved in DMSO, positive controls or DMSO only was transferred to the assay plate by a Pintool station (Kalypsys, San Diego, CA). The plates were incubated at 37C and 0% CO2 for 16 h. Then 4 uL of ONE-Glo reagent (Promega, Madison, WI) was added to each plate using a Bioraptr Flying Reagent Dispenser (FRD) workstation (Beckman Coulter, Indianapolis, IN, USA) and luminescence was quantified on a ViewLux (PerkinElmer, Shelton, CT) plate reader after 30 min incubation at room temperature.
In general terms: In qHTS, concentration-response curves come from the screen itself.
As for `C[N+]1(C)CCCCC1`, the outcome was inactive.

On to `C[C@H]1CCCC(=O)CCC/C=C/c2cc(O)cc(O)c2C(=O)O1`, for which the molecule was called inactive.

Take `COc1ccc(C=O)cc1O`: the result was inactive.

As to `COP(=O)(O)OC`, the result was inactive.

As for `CCN[C@@H](C)Cc1ccccc1`, the molecule was classed as inactive.

As for `CN(C)C(=O)Oc1cc(OC(=O)N(C)C)cc(C(O)CNC(C)(C)C)c1` (configuration not stated), the molecule was classed as inactive.

Turning to `CC[C@@H](CO)NC(=O)[C@@H]1C=C2c3cccc4[nH]cc(c34)C[C@H]2N(C)C1`, the molecule was classed as inactive.

Turning to `CCOP(=S)(OCC)SCCl`, the result was inactive.

Consider `CCOC(=O)NC(C)(C)Cc1ccc(Cl)cc1`, for which the molecule was called inactive.

Take `COC(=O)c1ccc(CBr)cc1`: the call was inactive.

For `CNC(=O)O/N=C(/CSC)C(C)(C)C`, the molecule was classed as inactive.

Consider `CNC(=O)NC(O)C(Cl)(Cl)Cl` (configuration not stated), for which the result was inactive.

As for `COc1cccc([C@@]2(O)CCCC[C@@H]2CN(C)C)c1`, the molecule was classed as inactive.

Take `O=S1(=O)OCCO1`: the molecule was classed as inactive.

With `O=C(Cl)/C=C/C(=O)Cl`, the outcome was inactive.

For `CCC1(c2ccccc2)CCC(=O)NC1=O` (configuration not stated), the molecule was called inactive.

Take `CCOC(=O)CC(SP(=S)(OC)OC)C(=O)OCC` (configuration not stated): the molecule was classed as inactive.

Consider `N[C@@H]1C[C@H]1c1ccccc1`, for which the molecule was classed as inactive.

In the case of `CNC(=O)Oc1ccccc1C(C)C`, the molecule was called inactive.

Take `[O-][Br+2]([O-])O`: the molecule was classed as inactive.

In the case of `CCOC1Oc2ccc(OS(C)(=O)=O)cc2C1(C)C` (configuration not stated), the call was inactive.

`CCC1(c2ccccc2)C(=O)N(COC)C(=O)N(COC)C1=O`: the outcome was inactive.

For the molecule `OP(O)c1ccccc1`, the outcome was inactive.

Regarding `CCCOc1nn(C(=O)NS(=O)(=O)c2ccccc2C(=O)OC)c(=O)n1C`, the outcome was inactive.

Turning to `C[C@H](N)C(=O)c1ccccc1`, the molecule was classed as inactive.

Turning to `Clc1cc2c(cc1Cl)Oc1cc(Cl)c(Cl)cc1O2`, the activity change was 5.01% [at 0.341 µM].

Turning to `Cc1ccc(S(=O)(=O)N[C@@H](CCCCN)C(=O)CCl)cc1`, the call was inactive.

Turning to `Nc1c(Cl)c(F)nc(OCC(=O)O)c1Cl`, the call was inactive.

For the molecule `CC(C)N(Cc1ccccc1)C(=O)C(C)(C)C`, the call was inactive.

With `CC[C@H](N)c1ccccc1`, the result was inactive.

With `CCNc1nc(Cl)nc(NC(C)(C)C)n1`, the result was inactive.

On to `C[C@H](CN1CCOCC1)C(C(=O)N1CCCC1)(c1ccccc1)c1ccccc1`, for which the outcome was inactive.

Take `CCN(CC)C1CCCCC1`: the outcome was inactive.

As for `O=C/C=C/c1ccco1`, the call was inactive.

With `Clc1ccc(C(Cl)(Cl)Cl)cn1`, the call was inactive.

With `BrCc1ccc(Br)cc1`, the call was inactive.

Consider `CCC(C)(C#N)N=NC(C)(C#N)CC` (configuration not stated), for which the molecule was classed as inactive.
